PubChem BioAssay AID1970 (National Center for Advancing Translational Sciences (NCATS), 2009)
Records with an inconclusive call do not appear. Calls of active or inactive are those of the source. Calls follow the shape of the dose curve; as a rule, active = well fitted inhibition curve with a large enough effect; inconclusive = small, poorly fitted or top-dose-only effect; inactive = flat fitted curve, though single readings scatter.

These compounds were tested against Dual specificity protein kinase CLK4 (Homo sapiens) (UniProt Q9HAZ1) (assay: Confirmation Assay for Inhibitors of CDC-like Kinase 4 (Kinase-Glo Assay)). Details: recombinant Clk4, Kinase-Glo ATP depletion luminescence; series mostly up to 47.7 µM.
Chain of Dual specificity protein kinase CLK4 (Homo sapiens) (Q9HAZ1 whole entry, looked up): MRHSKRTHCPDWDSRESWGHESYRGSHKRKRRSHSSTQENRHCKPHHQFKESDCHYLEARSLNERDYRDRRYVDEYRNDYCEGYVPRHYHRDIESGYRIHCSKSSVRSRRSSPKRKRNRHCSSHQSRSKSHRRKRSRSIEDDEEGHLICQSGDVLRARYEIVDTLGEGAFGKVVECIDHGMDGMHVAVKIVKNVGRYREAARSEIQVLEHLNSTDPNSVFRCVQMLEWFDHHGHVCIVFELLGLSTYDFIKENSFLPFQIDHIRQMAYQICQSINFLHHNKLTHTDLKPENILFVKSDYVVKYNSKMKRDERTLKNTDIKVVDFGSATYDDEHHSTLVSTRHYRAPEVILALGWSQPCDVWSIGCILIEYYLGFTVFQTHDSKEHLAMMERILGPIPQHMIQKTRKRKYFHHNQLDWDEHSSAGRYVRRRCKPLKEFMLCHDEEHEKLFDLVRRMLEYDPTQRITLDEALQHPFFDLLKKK
Method: NIH Molecular Libraries Probe Production Centers Network [MLPCN] NIH Chemical Genomics Center [NCGC] MLPCN Grant: 1R03MH084827-01 Assay Submitter (PI): Tom Misteli NCGC Assay Overview: Clk4 (Invitrogen, cat# PV3839) was assayed using ATP and the RS repeat peptide (AnaSpec cat # 61722) as substrates. Following the Clk4 reaction, the remaining ATP levels were detected using Promega Kinase-Glo technology wherein the remaining ATP from the kinase reaction is detected using Ultra-Glo luciferase and D-luciferin which generates a bioluminescence signal from the ATP.
NCGC Assay Protocol Summary: Two uL/well of substrate-buffer solution (100 uM RS peptide, 1 uM ATP, 25 mM Tris pH7.5, 10 mM MgCl2, 0.5 mM EGTA, 2.5 mM DTT, 0.01% Triton X-100 final concentration) was dispensed into 1536-well, assay plates (Greiner, solid white medium-binding plates) with Aurora Discovery BioRAPTR Flying Reagent Dispenser (FRD; Beckton-Dickenson). Using a Kalypsys pin tool equipped with a 1536-pin tool, 23 nL of compound solution was transferred to the assay plate. One uL/ well Clk4-buffer solution (25 nM Clk4, 25 mM Tris pH 7.5, 10 mM MgCl2, 0.5 mM EGTA, 2.5 mM DTT, 0.01% Triton X-100, final concentrations) was then added using the FRD yielding a total kinase reaction volume of 3 uL/ well. After 4.5 hours of room temperature incubation, 3 uL Kinase-Glo reagent was added for a final assay volume of 6 uL/ well. Luminescence was detected with the ViewLux plate reader (Perkin Elmer, Waltham, MA) after 5 min incubation using a 5 second exposure time and 2x binning.

Potency, active:
Cc1cccc(-c2ccc3ncnc(NCc4cccs4)c3c2)c1 7080 nM
CN(Cc1nccs1)c1ncnc2ccc(-c3ccc4c(c3)OCO4)cc12 37.7 nM
Cc1cccc(-c2ccc3ncnc(NCc4cc(C)cs4)c3c2)c1 14100 nM
c1csc(CNc2ncnc3cc(-c4ccc5c(c4)OCO5)ccc23)c1 11900 nM
CC(C)(C)CNc1ncnc2ccc(-c3ccc4c(c3)OCO4)cc12 32.4 nM
Cc1csc(CNc2ncnc3ccc(-c4cccc(Cl)c4)cc23)c1 7940 nM
CCOC(=O)c1ccc(-c2ccc3ncnc(NCc4cccs4)c3c2)o1 116 nM
Fc1cccc(CNc2ncnc3ccc(-c4ccccc4Cl)cc23)c1 11200 nM
Cc1ccc(CNc2ncnc3ccc(-c4ccc5c(c4)OCO5)cc23)s1 189 nM
c1nc(N2CCC(N3CCCC3)CC2)c2cc(-c3ccc4c(c3)OCO4)ccc2n1 4630 nM
Cc1cccc(CNc2ncnc3ccc(-c4ccc5c(c4)OCO5)cc23)c1 112 nM
Cc1nc(CNc2ncnc3ccc(-c4ccc5c(c4)OCO5)cc23)cs1 47.5 nM
c1cncc(CNc2ncnc3ccc(-c4ccc5c(c4)OCO5)cc23)c1 100 nM
c1csc(CNc2ncnc3ccc(-c4ccc5c(c4)OCCO5)cc23)c1 112 nM
Cc1cccc(CNc2ncnc3ccc(-c4ccoc4)cc23)c1 199 nM
COc1cccc(-c2ccc3ncnc(NCc4cccs4)c3c2)c1 519 nM
Cc1occc1CNc1ncnc2ccc(-c3ccc4c(c3)OCO4)cc12 47.5 nM
Cc1csc(CNc2ncnc3ccc(-c4ccc5c(ccn5C)c4)cc23)c1 35500 nM
Cc1cccc(CNc2ncnc3ccc(-c4cccc(Cl)c4)cc23)c1 14100 nM
Cn1ccc2cc(-c3ccc4ncnc(NCc5cccs5)c4c3)ccc21 31600 nM
c1csc(CNc2ncnc3ccc(-c4ccc5c(c4)OCO5)cc23)c1 45.8 nM
Cn1cncc1CNc1ncnc2ccc(-c3ccc4c(c3)OCO4)cc12 75.2 nM
Fc1c(-c2ccc3ncnc(NCc4cccs4)c3c2)ccc2c1OCO2 65.4 nM
Cn1ccc2cc(-c3ccc4ncnc(NCc5cccnc5)c4c3)ccc21 12600 nM
Cc1cccc(CNc2ncnc3ccc(-c4ccc5c(c4)OCCO5)cc23)c1 501 nM
Cc1csc(CNc2ncnc3ccc(-c4ccc5c(c4)OCO5)cc23)n1 37.7 nM
Fc1cccc(CNc2ncnc3ccc(-c4ccc5c(c4)OCO5)cc23)c1 100 nM
CC(Nc1ncnc2ccc(-c3ccc4c(c3)OCO4)cc12)c1ccco1 (stereo not given) 119 nM
CC(c1ccco1)N(C)c1ncnc2ccc(-c3ccc4c(c3)OCO4)cc12 (stereo not given) 67.1 nM
Cc1nc(CN(C)c2ncnc3ccc(-c4ccc5c(c4)OCO5)cc23)cs1 33.6 nM
CN(C)CCNc1ncnc2ccc(-c3ccc4c(c3)OCO4)cc12 463 nM
Cc1occc1-c1ccc2ncnc(NCc3ncc[nH]3)c2c1 463 nM
CCN(Cc1sccc1C)c1ncnc2ccc(-c3ccc4c(c3)OCO4)cc12 146 nM
CN(Cc1cncn1C)c1ncnc2ccc(-c3ccc4c(c3)OCO4)cc12 292 nM
Cc1csc(CNc2ncnc3ccc(-c4ccc5c(c4)OCCO5)cc23)c1 447 nM
Cc1nc(C)c(-c2ccc3ncnc(NCCc4cnc[nH]4)c3c2)s1 3680 nM
FC1(F)Oc2ccc(-c3ccc4ncnc(NCc5cccs5)c4c3)cc2O1 18400 nM
c1nc(NCc2ccoc2)c2cc(-c3ccc4c(c3)OCO4)ccc2n1 37.7 nM
Cc1cccc(CNc2ncnc3ccc(-c4cccc(C)c4)cc23)c1 8910 nM
Cc1nc(CSc2ncnc3ccc(-c4ccc5c(c4)OCO5)cc23)cs1 184 nM
